Screens deposited in PubChem by several laboratories.
Only some compounds are listed: those with a hit (about 3.6% of all), similar ones and a draw of the others.
LGR2 inh = inhibitors of bursicon-induced LGR2 CRE-luciferase signal, primary screen, cell-based, HEK293, CRE-luciferase reporter, bursicon stimulation; 0.35% of 380,000 active; bursicon-stimulated, 4 h; Drosophila bursicon receptor LGR2 (rickets); inhibition, % at 9.99 µM; AID 720647, 2013;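 active = drop in luminescence signal, shown as inhibition above about 50% in the replicate tests, limit read from the data, passing the limit was not always enough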;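 note: agonist challenge used bursicon conditioned medium at about half maximal strength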
HSP90 refold inh = HSP90 inhibitors, primary screen, cell lysate, luminescence. Rabbit reticulocyte lysate, luciferase refolding luminescence, 3 h. AID 1789, 2009. 0.91% of 290,000 active. Heat shock protein HSP 90 (rabbit reticulocyte lysate; luciferase refolding). inhibition, % at 5.6 µM;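 active = inhibition above the screen-wide mean plus 3 SD, computed separately per campaign, cut at about 16% in these data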;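 note: 0% = DMSO wells and 100% = 60 µM geldanamycin wells; inhibitors lower the luminescence because luciferase stays unfolded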
KKLEB cytotox = cytotoxicity in KKLEB CF airway cells, primary screen, cytotoxicity control for CF NF-kB inhibitor project, cell-based, uHTS, fluorescence assay plates. KKLEB CF airway cells viability, ATPlite luminescence, overnight; active compounds read low; cells stimulated with P. aeruginosa culture filtrate. activity change (cytotoxicity), % at 5 µM. 0.36% of 360,000 active;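 active = corrected activity change at or below -50% at 5 µM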
Mdm2 MdmX PPI = inhibitors of human Mdm2-MdmX association, primary screen, cell-based, luminescence, split luciferase, SaOS-2, uHTS | AID 485346, 2010 | Protein Mdm4 (Homo sapiens) + E3 ubiquitin-protein ligase Mdm2 (Homo sapiens), … | SaOS-2 split-luciferase Mdm2/MdmX complementation | 3% of 330,000 active | inhibition, % at 8 µM;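 active = inhibition of at least 50% at 8 µM in the primary screen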
Target sequence (O15151 whole entry, looked up): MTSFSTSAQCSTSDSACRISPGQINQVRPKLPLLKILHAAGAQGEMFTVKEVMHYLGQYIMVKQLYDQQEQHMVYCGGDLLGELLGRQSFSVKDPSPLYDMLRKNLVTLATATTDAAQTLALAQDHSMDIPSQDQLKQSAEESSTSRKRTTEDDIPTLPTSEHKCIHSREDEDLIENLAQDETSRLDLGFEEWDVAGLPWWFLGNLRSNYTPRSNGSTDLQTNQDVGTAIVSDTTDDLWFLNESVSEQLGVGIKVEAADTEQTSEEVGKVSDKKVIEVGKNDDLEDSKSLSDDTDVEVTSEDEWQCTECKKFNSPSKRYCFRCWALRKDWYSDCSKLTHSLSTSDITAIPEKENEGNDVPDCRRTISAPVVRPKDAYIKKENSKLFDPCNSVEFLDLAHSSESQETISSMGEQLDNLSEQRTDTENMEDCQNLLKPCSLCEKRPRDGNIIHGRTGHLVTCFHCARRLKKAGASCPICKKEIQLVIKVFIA
Target sequence (Q00987 whole entry, looked up): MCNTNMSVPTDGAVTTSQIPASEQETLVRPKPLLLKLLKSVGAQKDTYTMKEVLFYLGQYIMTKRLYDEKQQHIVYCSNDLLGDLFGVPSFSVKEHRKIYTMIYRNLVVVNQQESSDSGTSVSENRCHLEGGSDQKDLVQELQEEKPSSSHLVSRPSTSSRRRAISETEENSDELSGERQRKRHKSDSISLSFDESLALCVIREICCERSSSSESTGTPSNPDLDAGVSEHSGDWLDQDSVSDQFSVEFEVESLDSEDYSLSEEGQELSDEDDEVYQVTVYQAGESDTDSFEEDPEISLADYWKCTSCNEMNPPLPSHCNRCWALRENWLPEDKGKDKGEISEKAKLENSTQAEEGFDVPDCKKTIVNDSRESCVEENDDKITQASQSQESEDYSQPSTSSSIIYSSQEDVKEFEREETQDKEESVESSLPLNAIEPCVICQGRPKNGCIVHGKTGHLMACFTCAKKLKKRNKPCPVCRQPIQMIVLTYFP
CF NFkB inh = inhibitors of PAF-induced NF-kB signaling, primary screen, cell-based, GFP fluorescence, uHTS; 0.86% of 360,000 active; KKLEB NF-kB-GFP reporter, GFP fluorescence overnight; inhibition, % at 5 µM;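 active = at least 50% inhibition at 5 µM, scaled per plate between neutral and stimulator controls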;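 note: PAF is a Pseudomonas aeruginosa culture filtrate used as stimulus; plate controls were PAF-stimulated DMSO wells for no effect and unstimulated DMSO wells for full effect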
Peg3 prom inh = Peg3 promoter-driven luciferase inhibitors, primary screen, cell-based, HeLa, luciferase luminescence; inhibition, % at 20 µM; HeLa PEG-Prom luciferase reporter, overnight; 1.7% of 360,000 active; AID 588405, 2011;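 active = inhibition of at least 50% at 20 µM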
Mdm2 MdmX conf = Mdm2-MdmX complex disruptors, retested hits, confirmation, luminescence, single concentration. shares compounds with Mdm2 MdmX PPI. Mdm2-MdmX binding, luminescent assay. inhibition, % at 8 µM. 55% of 10,000 active; in the data active = inhibition above about 40%
Full FLuc ctr = full-length luciferase signal inhibition, confirmation, counter-screen for Mdm2/MdmX interaction inhibitor project, cell-based, single concentration, SaOS-2; 77% of 6,200 active; shares compounds with Mdm2 MdmX PPI; inhibition, % at 8 µM; SaOS-2 full-length luciferase counterscreen, luminescence;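 active = mean inhibition at 8 µM reaching about 37%, which flags the compound as non-specific, limit read from the data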;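 note: p53-null SaOS-2 cells with luciferase driven by a doxycycline-inducible promoter; compound on cells about two nights before reading with doxycycline added after day one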
* = called active by the depositor.

`COc1ccc(CCn2c(=N)c(C(=O)NC3CCCC3)cc3c(=O)n4ccccc4nc32)cc1` gave LGR2 inh 8, HSP90 refold inh -3, KKLEB cytotox -9, Mdm2 MdmX PPI 52*, CF NFkB inh -5, Peg3 prom inh 25 and Mdm2 MdmX conf 0.
O=C(c1[nH]ncc1-c1cccc(Br)c1)C1CO1 (stereo unspecified) was read as LGR2 inh 17, HSP90 refold inh 4, KKLEB cytotox -7, Mdm2 MdmX PPI 51*, CF NFkB inh -9, Peg3 prom inh 39, Mdm2 MdmX conf 44* and Full FLuc ctr 51*.
CCC(C)Nc1nc(N)c([N+](=O)[O-])c(Nc2cc(OC)ccc2OC)n1 (stereo unspecified) was read as LGR2 inh -2, HSP90 refold inh 3, KKLEB cytotox -21, Mdm2 MdmX PPI 69*, CF NFkB inh 38, Peg3 prom inh 47 and Mdm2 MdmX conf 19.
Screening C[C@H](CO)N1C[C@H](C)[C@H](CN(C)C(=O)Nc2ccccc2)Oc2c(NS(=O)(=O)c3ccc(F)cc3)cccc2C1=O returned LGR2 inh 5.
Screening CNC[C@H]1Oc2cc(C#CC3(O)CCCC3)ccc2S(=O)(=O)N([C@H](C)CO)C[C@@H]1C returned LGR2 inh -18.
Screening CC(C)N(c1ccccc1)c1ccc(NC(=O)CCl)cc1 returned LGR2 inh 33, HSP90 refold inh 1, KKLEB cytotox -86*, Mdm2 MdmX PPI 97*, CF NFkB inh 82*, Peg3 prom inh 91*, Mdm2 MdmX conf 99* and Full FLuc ctr 51*.
For Cc1ccccc1-c1ccc2c(c1)O[C@H](CN(C)C(=O)c1ccccn1)[C@H](C)CN([C@H](C)CO)S2(=O)=O the results were LGR2 inh -7.
`C[C@H](CO)N1C[C@H](C)[C@H](CN(C)Cc2ccc(C(=O)O)cc2)Oc2c(cccc2N(C)C)C1=O` gave LGR2 inh 8.
For O=C(Nc1cccc(-c2csc(Nc3ccccc3)n2)c1)c1cc([N+](=O)[O-])cc(C(F)(F)F)c1 the results were LGR2 inh -25, HSP90 refold inh -6, KKLEB cytotox 0, Mdm2 MdmX PPI 1, CF NFkB inh -37 and Peg3 prom inh -98.
`Cc1cccc(N2CCN(C(=S)Nc3ccc4nc(N5CCN(C)CC5)cc(C)c4c3)CC2C)c1` (stereo unspecified) gave LGR2 inh 4, HSP90 refold inh 2, KKLEB cytotox -39, Mdm2 MdmX PPI 88*, CF NFkB inh 10, Peg3 prom inh 76*, Mdm2 MdmX conf 60* and Full FLuc ctr 65*.
Screening O=C(N/N=C\c1cc(Br)ccc1O)c1ccc(S(=O)(=O)N2CCCCC2)cc1 returned LGR2 inh 17, HSP90 refold inh 0, KKLEB cytotox -19, Mdm2 MdmX PPI 70*, CF NFkB inh 22, Peg3 prom inh 29, Mdm2 MdmX conf 75* and Full FLuc ctr 21.
`O=C(C[C@H]1CC[C@H]2[C@@H](COC[C@H](O)CN2Cc2cccc(F)c2)O1)NCCc1ccncc1` gave LGR2 inh -4.
`COc1cc(/C=C/c2ccc3cccc(O)c3n2)cc(OC)c1OC` gave LGR2 inh -58, HSP90 refold inh -1, KKLEB cytotox -4, Mdm2 MdmX PPI 84*, CF NFkB inh 8, Peg3 prom inh 95*, Mdm2 MdmX conf 76* and Full FLuc ctr 27.
Cn1nc(CC(=O)Nc2ncc(Br)s2)c2ccccc2c1=O was read as HSP90 refold inh -1, KKLEB cytotox -3, Mdm2 MdmX PPI 59*, CF NFkB inh 1, Peg3 prom inh -10 and Mdm2 MdmX conf 25.
CN(C)S(=O)(=O)c1cccc(NC(=S)N/N=C/c2cc(Br)ccc2O)c1 was read as LGR2 inh 18, HSP90 refold inh 2, KKLEB cytotox 4, Mdm2 MdmX PPI 70*, CF NFkB inh 6, Peg3 prom inh 54*, Mdm2 MdmX conf 78* and Full FLuc ctr 37*.
For COc1ccc(-c2cccc(C3CC=CC4C3C(=O)N(Cc3ccccc3)C4c3ccc4ccccc4c3)c2)cc1 (stereo unspecified) the results were LGR2 inh 10, KKLEB cytotox -21, Mdm2 MdmX PPI 29, CF NFkB inh 47 and Peg3 prom inh 13.
`O=[N+]([O-])c1ccc(Cl)cc1C=NNc1ccccn1` gave LGR2 inh 14, KKLEB cytotox 3, CF NFkB inh -25 and Peg3 prom inh -7.
CC[C@]12c3[nH]c4cc(CCC(=O)N(C)C)ccc4c3CCN1C(=O)[C@@H](CC(=O)NC/C=C(\C)CCC=C(C)C)C[C@@H]2C(=O)N1CCN(C(=O)c2ccco2)CC1 was read as KKLEB cytotox 8, Mdm2 MdmX PPI 93*, CF NFkB inh -138, Peg3 prom inh 21, Mdm2 MdmX conf 59* and Full FLuc ctr 59*.
CCC(=O)N1C[C@@H](C)[C@@H](OC)CN(C)C(=O)c2cc(NC(=O)NC(C)C)ccc2OC[C@H]1C was read as LGR2 inh -3.
For COc1cc(C(CCN2CCCC(C)C2)c2c(OC)cc(OC)c3c(-c4ccccc4)cc(=O)oc23)cc(OC)c1OC (stereo unspecified) the results were LGR2 inh 13, KKLEB cytotox -6, Mdm2 MdmX PPI 82*, CF NFkB inh 3, Peg3 prom inh 87* and Mdm2 MdmX conf 25.
Screening COc1cc(NC(=O)c2cc3c(C)nc4ccccc4c3o2)cc(OC)c1OC returned LGR2 inh -4, HSP90 refold inh 0, KKLEB cytotox 13, Mdm2 MdmX PPI 59*, CF NFkB inh -45, Peg3 prom inh 56* and Mdm2 MdmX conf 29.
NC(=O)c1cc([N+](=O)[O-])ccc1NCc1ccc(F)cc1 was read as LGR2 inh -24, KKLEB cytotox -24, Mdm2 MdmX PPI -7, CF NFkB inh 2 and Peg3 prom inh -100.
Screening Cc1cccn2c(=O)c3cc(C(=O)NCCC4=CCCCC4)n(C)c3nc12 returned LGR2 inh -9, HSP90 refold inh 3, KKLEB cytotox -8, Mdm2 MdmX PPI 55*, CF NFkB inh -38, Peg3 prom inh -3 and Mdm2 MdmX conf 12.
`O=[N+]([O-])c1c(NCCCO)cc(SCc2ccco2)c2nonc12` gave LGR2 inh -9, HSP90 refold inh -1, KKLEB cytotox -11, Mdm2 MdmX PPI 29, CF NFkB inh 6 and Peg3 prom inh 16.
